PABP1 MLLE inh: inhibitors of PABP1 MLLE–PAM2 peptide binding, primary screen, biochemical, fluorescence polarization, FITC-PAM2, GST-MLLE. Polyadenylate-binding protein 1 (Homo sapiens), P11940. inhibition, % at 20 µM. hit rate 0.36% among 360,000; in the data active = inhibition above about 35%, passing the limit was not always enough;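 note: plate controls were DMSO wells with GST-MLLE for no effect and wells lacking GST-MLLE protein for full effect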
ALR H2O2 inh: inhibitors of human ALR sulfhydryl oxidase, primary screen, biochemical, H2O2 detection, HRP-luminol luminescence, single point; purified ALR, DTT oxidation; inhibition, % (concentration not given with the values); hit rate 3.8% among 290,000;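 active = mean replicate inhibition above about 79%, with every replicate also reaching it, limit read from the data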
Target sequence (P55789 whole entry, looked up): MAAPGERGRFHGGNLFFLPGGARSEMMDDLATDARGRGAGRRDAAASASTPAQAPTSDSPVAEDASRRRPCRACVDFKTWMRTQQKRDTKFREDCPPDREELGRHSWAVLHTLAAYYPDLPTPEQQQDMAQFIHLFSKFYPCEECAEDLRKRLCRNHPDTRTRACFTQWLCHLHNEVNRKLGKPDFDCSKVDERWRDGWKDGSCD
SUMO HTRF inh: inhibitors of in vitro SUMOylation cascade, primary screen, biochemical, HTRF, uHTS. HTRF SUMOylation assay, SAE1/SAE2 + UBC9. inhibition, % at 35 µM. SUMO-conjugating enzyme UBC9 (Homo sapiens), P63279. hit rate 0.36% among 290,000; in the data active = inhibition above about 50%, passing the limit was not always enough
Target sequence (P63279 whole entry, looked up): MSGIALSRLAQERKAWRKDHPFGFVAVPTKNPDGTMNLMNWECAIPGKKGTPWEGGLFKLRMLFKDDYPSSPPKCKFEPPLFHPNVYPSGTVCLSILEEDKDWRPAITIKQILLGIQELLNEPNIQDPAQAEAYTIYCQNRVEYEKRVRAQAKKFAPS
eIF4H inh: human eIF4H binding inhibitors, primary screen, translation initiation inhibitor project, biochemical, uHTS, fluorescence polarization | Eukaryotic translation initiation factor 4H (Homo sapiens), Q15056 | eIF4H fluorescence polarization binding assay | inhibition, % at 35 µM | hit rate 0.94% among 290,000 | AID 2012, 2009;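 note: calls also rest on retests at 20 µM and on dose response follow-up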
PABP polyA inh: PABP poly(A) RNA binding inhibitors, primary screen, biochemical, fluorescence polarization, uHTS. Polyadenylate-binding protein 1 (Homo sapiens), P11940. inhibition, % at 35 µM. hit rate 1% among 290,000. AID 2014, 2009;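 note: calls also rest on retests at 20 µM and on dose response follow-up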
Efflux pump inh: inhibitors of Candida efflux pumps in yeast, primary screen, S. cerevisiae, Nile Red, multiplex | AID 485275, 2010 | hit rate 0.44% among 330,000 | inhibition, % at 10 µM | S. cerevisiae Candida pump triplex;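 active = plate passing quality check with inhibition over a set limit, or well fluorescence over plate mean plus 4 SD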;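 note: Nile Red retained in pooled yeast measured as flow cytometry median fluorescence; 0% = buffer negative control and 100% = Enniatin B positive control; higher means more Nile Red kept so more efflux inhibition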
* hit, by the source's call; ? = inconclusive; · = not tested or not shown. Shown are actives, neighbours in structure and some others; about 4.7% of the full set was active somewhere. Unless noted, the rule behind the calls is not given here.

SMILES | PABP1 MLLE inh | ALR H2O2 inh | SUMO HTRF inh | eIF4H inh | PABP polyA inh | Efflux pump inh
CN(Cc1ccc(F)cc1)C(=O)CN1CCN(S(=O)(=O)c2ccc3c(c2)OCCCO3)CC1 | -31.1 | · | · | · | · | ·
O=C(O)CCCN1C(=O)/C(=C\c2ccccc2OCc2ccccc2)SC1=S | 12.4 | 13.3 | 16.7 | -0.8 | 12.1 | 0.4
O=[N+]([O-])c1cccc(/C=N/n2c(C3CCCCC3)n[nH]c2=S)c1 | -68.8 | 2.7 | -6.0 | -6.7 | -14.2 | -0.1
Cc1ccccc1CN(C)Cc1cc(=O)oc2c(C)c(C)ccc12 | 4.9 | -2.3 | -12.6 | -17.3 | 5.8 | -0.2
CC(C)(C)OC(=O)N1CCN(C(=O)c2nc[nH]c2C(=O)N2CCN(c3ccccc3)CC2)CC1 | 19.7 | 16.1 | · | · | · | 0.0
Cc1ccn2cc(-c3cccc(S(=O)(=O)N4CCCC4)c3)nc2c1 | 1.5 | 97.4* | 16.4 | -5.9 | -2.3 | -0.1
CN(C)c1ccc(N=Nc2ccc(S(=O)(=O)O)cc2)c2ccccc12 | 7.1 | 98.8* | 48.7 | -2.1 | -1.7 | 0.2
Cc1ccc(O)c(NC(=S)NC(=O)c2ccccc2Cl)c1 | 24.7 | 97.3* | -6.5 | 2.2 | 2.1 | 0.2
CN(CCOc1ccc(Cl)cc1)CC(O)c1ccccc1 (stereo not given) | -0.3 | · | 17.5 | 11.3 | 12.1 | 2.7
COc1ccc(-c2nc(CS(=O)CC(=O)NC3CCCC3)c(C)o2)cc1 (stereo not given) | 4.6 | 98.3* | 13.1 | -18.4 | 4.7 | 0.0
Cc1cccc(-c2nc(CSCC(=O)NCCCN3CCOCC3)c(C)o2)c1 | -2.0 | 99.4* | 1.3 | 1.3 | -2.5 | 0.3
CN1CCN(NC(=O)CN2C(=O)S/C(=C\c3c(Cl)cccc3Cl)C2=O)CC1 | 41.0* | 3.6 | -1.2 | 7.8 | -5.3 | 0.1
COc1ccc(C2CC(c3cccs3)=NN2S(C)(=O)=O)cc1 (stereo not given) | -5.7 | -2.0 | 15.4 | -6.9 | 1.8 | 0.2
COc1ccc(N2CCN(C(CNC(=O)C(=O)NCc3ccncc3)c3ccco3)CC2)cc1 (stereo not given) | -0.6 | ? | 16.6 | -8.1 | -10.2 | 0.0
COc1ccc(C(=O)Nc2ccc(N3CCOCC3)cc2)cc1OC | -0.2 | -13.8 | -2.7 | -6.6 | -8.4 | 0.2
OC(c1ccc(F)c(F)c1)c1nc(-c2cccc(C(F)(F)F)c2)cs1 (stereo not given) | -1.6 | · | · | · | · | ·
O=C(O)COc1ccccc1/C=N/n1c(C2CCCCC2)n[nH]c1=S | -6.4 | 96.6* | 6.1 | -3.0 | 6.8 | -0.1
CCOc1ccc(CCNC(=O)COC(=O)c2ccc(C)s2)cc1OCC | -3.7 | -11.7 | -2.7 | -1.5 | -4.9 | 0.0
COc1cc(N=Nc2c(C)n(C)n(-c3ccccc3)c2=O)ccc1N | 2.9 | 98.5* | -20.6 | -0.7 | -26.5 | -0.3
CC1=CC(=O)C=CC1=Nc1ccc(N(C)C)cc1 | 50.7* | · | · | · | · | ·
Cc1cc(C)n(-c2ccc(Cl)c(C(=O)O)c2)n1 | 0.8 | -5.0 | 5.8 | 2.7 | 15.2 | -0.1
C=CC[n+]1c(-c2ccc(OC)cc2)csc1NNC(=O)Nc1ccccc1 | -50.6 | 10.2 | -1.3 | 69.5* | 69.7* | -0.1
Cc1nnc(SCC(=O)N/N=C/c2cc(Cl)c(O)c(Cl)c2)s1 | 13.3 | 82.1* | 3.8 | -10.0 | 0.7 | -0.8
COc1ccc(C(=O)NC(=O)COC(=O)c2ccc3ncsc3c2)cc1 | · | · | 68.0* | -14.8 | 3.7 | 0.0
CCCN1CCN(S(=O)(=O)c2cn(C)nc2C)CC1 | 35.8 | -3.0 | -5.2 | 68.7 | 37.7* | 0.5
SMILES | PABP1 MLLE inh | ALR H2O2 inh | SUMO HTRF inh | eIF4H inh | PABP polyA inh | Efflux pump inh
O=C(CSc1nc2ccccc2s1)Nc1ccc2c(c1)oc1ccccc12 | 7.5 | -4.9 | -23.3 | -8.5 | 13.5 | -0.3
O=C1/C(=C\c2ccc(O)c(O)c2)N=C2CCCCCN12 | -82.9 | 98.7* | -18.2 | 42.1 | 1.5 | 0.0
O=C1Nc2ccccc2N2CCCC12 (stereo not given) | · | 5.0 | 14.9 | -3.6 | 1.1 | 0.0
COc1cc(-c2c(C#N)c(=O)[nH]c3c2c(C)nn3-c2ccccc2)ccc1O | -4.8 | 99.0* | 21.4 | -0.2 | 38.2 | 0.0
Cc1ccc(C(=O)Nc2ccc(O)cc2C(=O)O)cc1 | 2.8 | 36.5 | -18.8 | -6.5 | 3.4 | 3.6
CCOC(=O)c1[nH]c2ccc(OC)cc2c1N=CN(C)C | -1.1 | 98.1* | 36.3 | -3.4 | -11.2 | -0.1

Bioassay records: PubChem, several laboratories
